These results are taken from PubChem BioAssay AID1645887 (National Center for Advancing Translational Sciences (NCATS), 2021).

In all, about 16,000 compounds went through this assay and about 40 (0.2%) were called active. Inconclusive results (about 1%) are left out. The full list was thinned out, with actives kept by preference. Some structures have more than one record in an assay (separate samples or runs), and their calls can disagree. Unmarked numbers belong to inactive results. Calls follow the shape of the dose curve; as a rule, active = well fitted activation curve with a large enough effect; inconclusive = small, poorly fitted or top-dose-only effect, or another doubt; inactive = no such curve, though single readings can be large or run the other way. Residues, ends and D or L forms follow the SMILES beside them.
% is scaled to controls: 0 for no effect and ±100 for the full control effect; potency is read from the fitted curve at half-maximal effect.

Sequence of Rap guanine nucleotide exchange factor 4 (Homo sapiens) (Q8WZA2 whole entry, looked up): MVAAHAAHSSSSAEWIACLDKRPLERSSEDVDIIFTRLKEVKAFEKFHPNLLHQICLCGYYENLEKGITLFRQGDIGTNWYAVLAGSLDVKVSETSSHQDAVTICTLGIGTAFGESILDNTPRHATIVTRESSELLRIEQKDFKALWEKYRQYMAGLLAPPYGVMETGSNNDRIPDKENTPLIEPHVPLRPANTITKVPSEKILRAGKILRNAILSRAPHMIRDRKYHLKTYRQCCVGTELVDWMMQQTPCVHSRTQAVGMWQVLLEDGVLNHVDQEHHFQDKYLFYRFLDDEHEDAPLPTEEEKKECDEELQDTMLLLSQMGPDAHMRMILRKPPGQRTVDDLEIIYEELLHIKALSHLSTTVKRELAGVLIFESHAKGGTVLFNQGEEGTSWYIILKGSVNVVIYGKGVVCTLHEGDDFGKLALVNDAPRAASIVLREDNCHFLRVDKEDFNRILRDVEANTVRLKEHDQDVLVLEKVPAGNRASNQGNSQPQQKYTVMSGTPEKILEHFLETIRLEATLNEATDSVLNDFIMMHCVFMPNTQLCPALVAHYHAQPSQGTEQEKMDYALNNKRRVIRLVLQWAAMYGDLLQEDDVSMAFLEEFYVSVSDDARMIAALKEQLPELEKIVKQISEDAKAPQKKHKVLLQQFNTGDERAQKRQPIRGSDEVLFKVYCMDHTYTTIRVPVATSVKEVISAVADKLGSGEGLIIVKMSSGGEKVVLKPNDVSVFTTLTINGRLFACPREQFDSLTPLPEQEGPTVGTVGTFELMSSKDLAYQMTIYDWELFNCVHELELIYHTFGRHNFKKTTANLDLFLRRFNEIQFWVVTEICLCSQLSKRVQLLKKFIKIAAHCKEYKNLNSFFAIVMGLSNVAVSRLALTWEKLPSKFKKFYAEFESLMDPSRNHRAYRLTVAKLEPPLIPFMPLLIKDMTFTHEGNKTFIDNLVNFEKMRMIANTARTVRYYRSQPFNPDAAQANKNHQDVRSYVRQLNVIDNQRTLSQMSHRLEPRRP

In this experiment the target is Rap guanine nucleotide exchange factor 4 (Homo sapiens) (UniProt Q8WZA2). Nature of the experiment: Validation qHTS for agonist of cAMP-regulated guanine nucleotide exchange factor 4 (EPAC2).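 As to activation: exchange makes BODIPY-GDP fluorescence drop when released from Rap1B; series mostly up to about 150 µM.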 As to conditions: EPAC2 Rap1B BODIPY-GDP exchange, fluorescence; activation: stronger effect = higher value. The text has this:
Principle Investigator: Xiaodong Cheng Ph.D.
The University of Texas Medical Branch, […], TX
In multi-cellular eukaryotic organisms, the effects of cAMP are transduced by two ubiquitously-expressed intracellular cAMP receptors, the classic protein kinase A/cAMP-dependent protein kinase (PKA/cAPK) and the more recently discovered exchange protein directly activated by cAMP/cAMP-regulated guanine nucleotide exchange factor (EPAC/cAMP-GEF). Both PKA and EPAC are ubiquitously expressed in all tissues, and an increase in intracellular cAMP levels will lead to the activation of both PKA and EPAC. Therefore, careful dissections of the individual role and relative contribution of EPAC and PKA within the overall cAMP signaling in various model systems are critical for further elucidating the mechanism of cAMP signaling. To date no EPAC-specific antagonists and agonist, as well as isoform-specific agonists have been reported, and developing EPAC-specific pharmacological probes to determine the physiological functions that EPAC play in the overall cAMP-mediated signaling remains a major challenge within the research field. Furthermore, identified regulators of EPAC may lead to new mechanism-based therapeutic strategies specifically targeting the EPAC / cAMP-signaling components as EPAC has been implicated to play important roles in major human pathological conditions such as diabetes, heart disease, and cancer.
This qHTS will be used to screen the Molecular Libraries Small Molecule Repository (MLSMR) as a concentration-titration series using the NCGC unique quantitative screening (qHTS) platform to find activators for EPAC1. In addition, this assay will also be used as a counterscreen for the EPAC2 qHTS. This fluorescent based assay is developed and validated for EPAC1 that measures exchange using EPAC effector Rap1 complex with BODIPY-GDP, a GDP analog with a tethered fluorophores. Activators are identified by monitoring the change in fluorescence signal as the exchanged free BODIPY-GDP has a reduced fluorescence compared to Rap1-bound BODIPY-GDP. Increase in signal (activation) is the desired outcome for the EPAC1 agonist while no activity in this assay is desired for the EPAC2 agonist counterscreen.
[1] de Rooij, J., Zwartkruis, F. J., Verheijen, M. H., Cool, R. H., Nijman, S. M., Wittinghofer, A., and Bos, J.L. (1998) Nature 396, 474-477.
Briefly, three uL of reagents (100 nM EPAC2, 250 nM RAP1B-BODIPY-GDP, 50 uM GDP) were dispensed into a 1536-well Greiner black solid-bottom medium binding assay plate. Controls and test compounds (23 nL) were transferred to the plate via a Kalypsys pin tool equipped with a 1536-pin array. The plates were centrifuged at 1,000 rpm for 15 seconds followed by 5 minute incubation at room temperature. The assay plates were read at 5 minute intervals for 30 minutes in the ViewLux plate reader using 480nm excitation and 540nm emission filters. The results were normalized to the agonist positive control of 6.5 mM cAMP.
`C=C[C@@H]1c2cc(C)ccc2N(S(=O)(=O)c2ccc(C)cc2)[C@H](c2ccc(OC(C)=O)cc2)C1(C#N)C#N`: the activation is -9.82%.

Turning to `OCC1OC(n2cnc3c(Cl)nc(Cl)nc32)C(O)C1O` (centres undefined), the activation was -15.7%.

For `Cc1noc(C)c1-c1nc(NCc2cccnc2)c2ccccc2n1`, the activation is -6.22%.

On to `O=C(c1cc(C(F)(F)F)cc(C(F)(F)F)c1)N1CCC2(CCCN(Cc3ccccc3)C2)CC1`, for which the activation is -6.26%.

In the case of `CCCCCCCCCCCCCCCC[n+]1ccc(/C=C/c2c(C)[nH]c3ccccc23)cc1`, the activation was -30%.

Regarding `C[C@]12CC[C@@H]3c4ccc(OC(=O)c5ccccc5)cc4CC[C@H]3[C@@H]1CC[C@@H]2O`, the activation was -2.11%.

For the compound `CC(C)NC(=O)[C@@H]1C[C@@H](Sc2ccccn2)CN1C1CCN(C)CC1`, the activation is -0.85%.

Take `Cc1cccc(CNc2nc(-c3ccc4c(c3)OCO4)nc3ccccc23)c1`: the activation is 5.64%.

As for `COc1ccccc1C1CN(CCNC(=O)c2ccc3c(c2)OCCO3)Cc2ccccc2O1` (centres undefined), the activation is 10.6%.

Turning to `CCOC(=O)c1c[nH]c2cc(OCC(C)C)c(OCC(C)C)cc2c1=O`, the activation was -9.73%.

As for `COc1ccc(CN([C@H](CO)CC(C)C)S(=O)(=O)N(Cc2ccccc2)[C@H](CO)CC(C)C)cc1`, the activation is -27.3%.

Regarding `CSc1nnc(CNC(=O)c2c(-c3ccccc3)noc2C)n1-c1ccc(F)cc1`, the activation was -0.342%.

Consider `CCn1c(C)nc2cc(NS(=O)(=O)c3ccccc3)cc(C(=O)N3C[C@@H](C)O[C@@H](C)C3)c21`, for which the activation was -0.794%.

Consider `CC(=O)OCC(=O)[C@@]1(O)CCC2C3CC(C)C4=CC(=O)C=CC4(C)C3C(O)CC21C` (some centres undefined), for which the activation was -21.4%.

With `Cc1c(C(=O)NCCCc2ccncc2)cnn1-c1nccc(-c2ccccc2F)n1`, the activation is -21.1%.

With `COc1ccc(C(=O)C[n+]2cccc3cccc(O)c32)cc1`, the activation was -13.2%.

For `O=c1c(-c2ccc(F)cc2)nc2cnc(Oc3cccc(Cl)c3)nc2n1C[C@H]1CCCO1`, the activation is 10.2%.

In the case of `CC(=O)NCC(=O)NCC1Cc2cc(C)cc(-c3ccccn3)c2O1` (centres undefined), the activation was 0.493%.

For the compound `CC(=O)N[C@@H]1C(O[C@H]2O[C@H](C(=O)O)C(O)[C@H](O)[C@H]2O)[C@H](O)[C@@H](CO)O[C@H]1O[C@@H]1C(C(=O)O)O[C@@H](O[C@H]2[C@H](O)[C@@H](CO)OC(O)[C@@H]2NC(C)=O)[C@H](O)[C@H]1O` (some centres undefined), the activation was -11.1%.

Take `Cc1cnc(-n2ncc(C(=O)NCc3ccccn3)c2C2CC2)nc1-c1cccs1`: the activation is -5.87%.

In the case of `Cc1cc(/C=C/c2ccnc3ccccc23)ccc1N(C)C`, the Potency was 50.1 µM (active).

Turning to `CN(C)Cc1ccccc1-c1cncnc1NCc1ccccc1`, the activation is -18.5%.

For `COc1ccc2[nH]cc(CCNc3nc(-c4c(C)noc4C)nc4ccccc34)c2c1`, the activation is 6.86%.

For `COc1cccc(Nc2ncc3nc(C)c(=O)n(-c4ccccc4)c3n2)c1`, the activation is -17%.

Turning to `COc1ccccc1-c1nccc(NCc2cccc(C)c2)n1`, the activation is -13.6%.

Turning to `CCNc1ncc2nc(-c3ccccc3)c(=O)n(CCc3ccccc3)c2n1`, the activation was 4.35%.

Turning to `Cc1c(C(=O)N(C)Cc2cscn2)sc2ncnc(NC[C@H]3CCc4ccccc4O3)c12`, the activation was -2.34%.

For the compound `CC(=O)OC1CCC2(C)C3CC(=O)C4(C)C(CC5OC6(CCC(C)CO6)C(C)C54)C3CC[C@H]2C1` (some centres undefined), the activation is -13.5%.

For the compound `Nc1cc(-c2ccncc2)c[nH]c1=O`, the Potency is 100 µM (active).

As for `COc1cccc(CNC(=O)c2c(OC)cc(=O)n3c2CCN(C(=O)c2cc(C)ccc2C)CC3)c1`, the activation was -2.82%.

In the case of `COc1ccccc1CNc1ncncc1-c1ccccc1CN(C)C`, the activation is -6.39%.

Turning to `Cc1cnc2ccccc2c1/C=C/c1ccc(N(C)C)cc1`, the activation was 20.8%.

In the case of `C=CCN1[C@@H](Cc2ccccc2)COCCS1(=O)=O`, the activation was -11.2%.

As to `O=C(NCc1nnc2n1CCN(C(=O)c1cccc(Cl)c1)CC2)C1CC1`, the activation is -2.97%.

Take `CC(C)CCCC(C)C1CCC2C3C(=O)C=C4CC(O)CC[C@@]4(C)C3CC[C@@]12C` (some centres undefined): the activation was -16%.

Turning to `COc1cccc2c1C(=O)c1c(O)c3c(c(O)c1C2=O)C[C@@](O)(C(C)=O)C[C@@H]3O[C@H]1C[C@H](N)[C@H](O)[C@H](C)O1`, the Potency was 100 µM (active).

Regarding `CN(C)c1ccc(/C=C/c2c3c(nc4ccccc24)CCCC3)cc1`, the Potency was 44.7 µM (active).

Turning to `CC(C)CC(NC(=O)CN)C(=O)NC(Cc1ccccc1)C(=O)O` (stereo not drawn) (H-Gly-Leu-Phe-OH; configuration not given here), the activation is -3.33%.

With `CC1=CC(=O)c2ccccc2C1=O`, the activation was -29.9%.

As to `O=S1(=O)CCOCCCN1Cc1cccc(F)c1`, the activation is -1.25%.

Consider `CC(=O)[C@]1(O)Cc2c(O)c3c(c(O)c2[C@@H](O[C@H]2C[C@H](N)[C@H](O)[C@H](C)O2)C1)C(=O)c1ccccc1C3=O`, for which the Potency was 100 µM (active).

With `CO[C@H]1[C@H](NC(=O)c2ccco2)c2ccccc2C12CCN(Cc1cnc(N(C)C)s1)CC2`, the activation was -21.4%.

With `OC1CCN(Cc2ccc3c(c2)CN(Cc2ccc(Oc4ncccn4)cc2)CCO3)CC1`, the activation was -1.28%.

In the case of `COc1ccc(OC)c(CN2CCCC(c3nc(-c4ccncc4)ncc3-c3ccccc3C)C2)c1` (centres undefined), the activation is -2.68%.

As for `CNc1ccnc(-c2cccc(NS(C)(=O)=O)c2)n1`, the activation was 1.54%.

Consider `C[C@@H]1CN(Cc2ccc3c(c2)CN(Cc2cccc4c2OCO4)CCO3)C[C@H](C)O1`, for which the activation was -2.91%.

Consider `O=C(O)c1ccc2nc(-c3ccccc3)c(-c3ccccc3)nc2c1`, for which the activation was 11.6%.

For `COC(=O)c1ccccc1C(=O)NCC1Cc2cc(-c3nc(C)cnc3C)ccc2O1` (centres undefined), the activation is -20.8%.

Regarding `CCCCC(=O)OCC(=O)[C@]1(O)Cc2c(O)c3c(c(O)c2[C@@H](O[C@H]2C[C@H](NC(=O)C(F)(F)F)[C@H](O)[C@H](C)O2)C1)C(=O)c1c(OC)cccc1C3=O`, the activation is -1%.

On to `COc1cc(N)c(N)cc1OC`, for which the activation is -7.59%.

For `CO[C@H]1[C@H](NC(=O)c2ccsc2)c2ccccc2C12CCN(Cc1c(O)ccc3ccccc13)CC2`, the activation was -7.57%.

Turning to `COc1ccccc1CNc1ccnc(-c2ccoc2)n1`, the activation is -10.4%.

Regarding `CC(C)C[C@@H](CO)N1CCN(Cc2cccc(C#N)c2)CCC1=O`, the activation is -27.7%.

As to `COCCn1c(=O)c(CCc2ccccc2)nc2cnc(N3CCN(C)CC3)nc21`, the activation was -2.75%.

For `Cc1cccc(N(C)C(=S)Oc2ccc3c(c2)CCC3)c1`, the activation is 13.3%.

Consider `Cc1oc(-c2ccccc2NC(=O)c2ccccc2)nc1CNC(=O)C1CC(=O)OC12CCCCC2` (centres undefined), for which the activation was -5.24%.

`CC1(S(=O)(=O)O)CC(=O)c2ccccc2C1=O` (centres undefined): the activation was 3.25%.

On to `COc1ccc2c(c1)-c1nc(-n3ncc(C(=O)NCC4CCCN(C)C4)c3C3CC3)ncc1CC2` (centres undefined), for which the activation is 1.91%.

Take `COc1cc(/C(C)=C/c2ccccc2)c2c(c1)oc1ccccc12`: the activation was -19%.

As for `N#Cc1ccccc1-c1ccc2ncnc(NCc3ccccc3)c2c1`, the activation is -0.93%.

Consider `O=C(O)COc1ccc(CCNS(=O)(=O)c2ccccc2)s1`, for which the activation is 2.15%.

As for `COc1cccc(-c2nc(N3CCN(C)CC3)c3ccccc3n2)c1`, the activation is -6.1%.

`COc1ccc(C(=O)N2CCC[C@@]3(CCN(c4ncccn4)C3)C2)cc1`: the activation was -15.1%.

Take `Cc1ccc(C(C)CCN2CCOc3ccc(CN4CCOCC4)cc3C2)o1` (centres undefined): the activation was 1.95%.

For `FC(F)(F)C(Cl)Br` (centres undefined), the activation was -29.1%.

For `Cc1cccnc1-c1cccc2c1OC(CNC(=O)C(=O)c1ccccc1)C2` (centres undefined), the activation was -7.04%.

`CCN(CC)CCCC(C)Nc1cc(/C=C/c2ccccc2Cl)nc2cc(Cl)ccc12` (centres undefined): the activation was 16.5%.

Take `Cc1cc(C)n2nc(C(=O)NCC3Cc4cccc(-c5ccc(S(C)(=O)=O)cc5)c4O3)cc2n1` (centres undefined): the activation is 2.37%.

Take `COc1cccc(-c2ccc3ncnc(NCc4cccnc4)c3c2)c1`: the activation is -11%.

In the case of `O=C(NCc1ccncc1)c1cnn(-c2nccc(-c3cccs3)n2)c1C1CC1`, the activation was -7.47%.

Consider `COC(=O)CC[C@H](N)C(=O)O`, for which the activation was -14%.

As to `CN1CCCC(CNC(=O)c2cnn(-c3ncc4c(n3)-c3ccccc3CC4)c2C2CC2)C1` (centres undefined), the activation is -10.8%.

`CC[C@@H]1[C@H]2CCCC(=O)N3CC[C@@H](C[C@H]1O)[C@@H]23`: the activation is -8.94%.

For the compound `CC1(C)CCC2=C(O1)c1ccccc1C(=O)C2=O`, the Potency is 70.8 µM (active) and the activation was 17.8%.

Turning to `C/C1=C2N=C(/C=C3N=C(/C(C)=C4\[N-][C@@](C)([C@@H]5N=C1[C@](C)(CCC(=O)NCC(C)OP(=O)(O)O[C@H]1[C@@H](O)[C@@H](n6cnc7cc(C)c(C)cc76)O[C@@H]1CO)[C@H]5CC(N)=O)[C@@](C)(CC(N)=O)[C@@H]4CCC(N)=O)[C@@](C)(CC(N)=O)[C@@H]\3CCC(N)=O)C(C)(C)[C@@H]/2CCC(N)=O.CC(=O)O.[Co]` (some centres undefined), the Potency is 56.2 µM (active).

Regarding `CN1CCN(c2ncc3nc(CCc4ccccc4)c(=O)n(Cc4cccs4)c3n2)CC1`, the activation is 14.9%.

In the case of `COCCn1c(=O)c(C)nc2cnc(OC)nc21`, the activation is -6.26%.

On to `OC(C1=C/C(=C\c2ccncc2)c2ccccc21)c1ccncc1` (centres undefined), for which the activation is -21.2%.
